Shown are actives, neighbours in structure and some others; about 2.3% of the full set was active somewhere.
CCT chaperon mod = High-Throughput Screening for Modulators of Cytosolic Chaperonin Activity. 0.3% of 360,000 active. purified chaperonin ATPase assay, HTRF ADP detection, 30 min. activity change, % (no concentration beside the values), hits read low. AID 651819, 2012; in the data active = activity change below about -30%
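TRiC at 40 or 20 nM final (batch-dependent) in 30 mM Tris pH 7.4, 100 mM KCl, 5 mM MgCl2, 1 mM DTT, with compound at single 76 uM and 10 uM ATP, 30 min at 37 deg C. ADP detected by HTRF Transcreener, 665/615 ratio.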
aSyn rescue = qHTS of alpha-syn Inhibitors | Yeast expressing alpha-synuclein, growth rescue, BacTiter-Glo, 24 h | Potency, µM (titrated, usually from 46.1 µM), usual class: activators | 0.14% of 370,000 active; also: nearly all actives have a fitted effect of over 65% in size
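Galactose-induced alpha-syn yeast (OD600=0.02, raffinose-pregrown) + pinned cpd, 24 hr, 30 deg C; growth by BacTiter-Glo luminescence. Growth restoration scores as activation.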
MmCpn inh = Inhibitors of TCP-1 ring complex (TRiC) of Methanococcus maripaludis (MmCpn): qHTS. Chaperonin Mm-Cpn (Methanococcus maripaludis). purified Mm-Cpn ATPase, ADP Transcreener TR-FRET. Potency, µM (titrated, usually from 76.9 µM), most hits filed as inhibitors. 0.031% of 330,000 active. AID 504842, 2011; also: nearly all actives have a fitted effect of over 80% in size
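Purified archaeal Mm-CPN (25nM final) preincubated 10 min at 37degC with compound, then 10uM ATP for 30 min at 37degC; ADP measured by HTRF Transcreener TR-FRET; buffer 30 mM TRIS pH 7.4, 100mM KCl, 5mM MgCl2, 1mM DTT.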
TDP-43 yeast inh = qHTS of TDP-43 Inhibitors | TDP-43 expressing yeast growth rescue, BacTiter-Glo, 24 h | AID 652104, 2013 | Potency, µM (doses to about 46.1 µM), actives largely listed as activators | 1.8% of 410,000 active; also: nearly all actives have a fitted effect of over 50% in size
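Cell-based yeast growth screen: TDP-43 expression induced in galactose, inoculum OD600=0.02 after raffinose pregrowth to mid-log. Read-out BacTiter-Glo luminescence at 24 hr, 30 deg C; inhibition of toxicity seen as signal increase.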
FUS yeast rescue = qHTS for Suppressors of FUS Proteinopathy: Primary screen using FUS-linked yeast assay; Potency, µM (doses to about 76.6 µM), hits mostly activators; S. cerevisiae FUS-expressing, growth rescue, OD600, 24 h; 0.24% of 390,000 active; also: nearly all actives have a fitted effect of over 55% in size
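Yeast expressing FUS under galactose induction, OD 0.005 in 2% galactose medium; compounds in a dilution series, 24 h at 30C. Growth rescue by absorbance at 600 nm; CP55940 positive control, DMSO negative.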
Abeta yeast res = qHTS for compounds that reverse cellular toxicity of Amyloid beta (A-beta) peptide in yeast: Primary Screen | yeast expressing A-beta42, growth rescue, OD600, 48 h; response scale: 0% DMSO, 100% iron-clioquinol control | Potency, µM (top dose mostly 46.1 µM), hits mostly activators | 0.063% of 410,000 active; also: nearly all actives have a fitted effect of over 55% in size
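Growth rescue measured by 600 nm absorbance after 48 h yeast culture at 30 C with compound. Values normalized between DMSO and an equimolar ferric chloride plus clioquinol control.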
Hits are given with their value. Unless noted, calls follow the shape of the dose curve; as a rule, active = well fitted curve in the direction sought with a large enough effect; inconclusive = small, poorly fitted or top-dose-only effect, or another doubt; inactive = no such curve, though single readings can be large; an effect the other way counts as inactive or inconclusive.

Screening CCn1c(-c2ccc3ncccc3c2)n[nH]c1=S returned CCT chaperon mod inactive, MmCpn inh inactive, TDP-43 yeast inh inactive, FUS yeast rescue inactive and Abeta yeast res inactive.
Screening CN(C)CCCNc1cc(C(C)(C)C)nc2c(-c3ccc(Cl)cc3)cnn12 returned CCT chaperon mod inactive, aSyn rescue inactive, MmCpn inh inactive, TDP-43 yeast inh inactive, FUS yeast rescue inactive and Abeta yeast res inactive.
Screening CCCN(CC(=O)Nc1ccccc1OC)C(=O)c1cc2ccccc2o1 returned CCT chaperon mod inactive, aSyn rescue inactive, MmCpn inh inactive, TDP-43 yeast inh inactive, FUS yeast rescue inactive and Abeta yeast res inactive.
For Cc1ccc(-c2nn3c(-c4ccc(C)cc4)nnc3c3ccccc23)cc1 the results were TDP-43 yeast inh inactive, FUS yeast rescue inactive and Abeta yeast res inactive.
COc1ccc(-c2nc3scc(CCNS(=O)(=O)c4cccs4)n3n2)cc1 was read as TDP-43 yeast inh 25µM, FUS yeast rescue inactive and Abeta yeast res inactive.
`Cc1nc(N2CCN(c3ccccc3)CC2)nc2c1C(=O)CCC2` gave CCT chaperon mod inactive, aSyn rescue inactive, MmCpn inh inactive, TDP-43 yeast inh 13µM, FUS yeast rescue inactive and Abeta yeast res inactive.
For COC1=C(Nc2ccccc2)C(=O)c2ccccc2C1=O the results were CCT chaperon mod inactive, aSyn rescue inactive, MmCpn inh inactive, TDP-43 yeast inh 13µM, FUS yeast rescue inactive and Abeta yeast res inactive.
Screening Cc1ccc(F)cc1NCC(=O)Nc1ccc(Cl)cc1F returned CCT chaperon mod -46.6, aSyn rescue inactive, MmCpn inh inactive, TDP-43 yeast inh inconclusive and Abeta yeast res inactive.
For CCCC(=O)NC(c1cccc([N+](=O)[O-])c1)c1ccc2cccnc2c1O (configuration not stated) the results were CCT chaperon mod inactive, aSyn rescue inactive, TDP-43 yeast inh inactive, FUS yeast rescue inactive and Abeta yeast res inactive.
For O=C1c2ccccc2C(=O)N1CCc1c(-c2ccccc2)[nH]c2ccccc12 the results were CCT chaperon mod inactive, aSyn rescue inactive, TDP-43 yeast inh 11µM, FUS yeast rescue inactive and Abeta yeast res inactive.
`c1cn2c(NC3CCCCC3)c(-c3ccc(SC4CCCCC4)cc3)nc2cn1` gave CCT chaperon mod inactive, aSyn rescue inactive, MmCpn inh inactive, TDP-43 yeast inh inconclusive, FUS yeast rescue inactive and Abeta yeast res inactive.
Screening Cc1ccc(C(=O)OCC(=O)NCC2COc3ccccc3O2)cc1 (configuration not stated) returned CCT chaperon mod inactive, aSyn rescue inactive, MmCpn inh inactive, TDP-43 yeast inh inconclusive, FUS yeast rescue inactive and Abeta yeast res inconclusive.
Screening COc1cccc(C2=NO[C@@H]3C(=O)N(Cc4ccccc4)C(=O)[C@H]23)c1OC returned CCT chaperon mod inactive, aSyn rescue inactive, MmCpn inh inactive, TDP-43 yeast inh 13µM, FUS yeast rescue inactive and Abeta yeast res inactive.
For O=[N+]([O-])c1ccc(Sc2nccn2Cc2ccccc2)c([N+](=O)[O-])c1 the results were CCT chaperon mod inactive, aSyn rescue inactive, MmCpn inh inactive, TDP-43 yeast inh 14µM and Abeta yeast res inactive.
Screening CCCCOCCCNC(=O)C[C@H]1C[C@@]2(C(=O)OC)C(=C[C@H](C(C)C)O[C@@H]2C2CC2)N(Cc2ccco2)C1=O returned FUS yeast rescue inactive.
Screening CCOC(=O)c1cnc2ccc(C(=O)OC)cc2c1Nc1ccc(OCc2ccccc2Cl)cc1 returned aSyn rescue inactive, TDP-43 yeast inh inactive, FUS yeast rescue inactive and Abeta yeast res inactive.
`CN(C)c1cccc(-c2nnc(SCC(=O)NCc3ccco3)n2C)c1` gave aSyn rescue inactive.
Clc1ccc(-n2nnnc2Sc2ncnc3sccc23)cc1 was read as CCT chaperon mod inactive, aSyn rescue inactive, TDP-43 yeast inh 10µM, FUS yeast rescue inactive and Abeta yeast res inactive.
`COc1cccc(C(O)c2nc(-c3cccc(F)c3)cs2)c1` (configuration not stated) gave CCT chaperon mod inactive, aSyn rescue inactive, TDP-43 yeast inh 22.4µM, FUS yeast rescue inactive and Abeta yeast res inactive.
Screening COc1cc(F)cc(-c2ccc3c(c2)c(-c2cccs2)c(-c2cc(OC)cc(OC)c2)n3C)c1 returned CCT chaperon mod inactive, aSyn rescue inactive, MmCpn inh 22.4µM, TDP-43 yeast inh inactive, FUS yeast rescue inactive and Abeta yeast res inactive.
`COC[C@@H](O)[C@H]1OCc2cccc(OC)c2[C@@H]1/C=C/c1ccccc1` gave FUS yeast rescue inactive.
CCc1ccc2occ(CC(=O)NCc3ccccc3)c2c1 was read as TDP-43 yeast inh 11µM, FUS yeast rescue inactive and Abeta yeast res inactive.
Screening Cc1ccc(NC(=O)Cn2nnc(-c3nc(-c4ccncc4)no3)c2N)c(C)c1 returned TDP-43 yeast inh inactive, FUS yeast rescue inactive and Abeta yeast res inactive.
`Cc1ccc(C)c(NC(=O)NNC(=O)c2cc3occc3[nH]2)c1` gave CCT chaperon mod inactive, aSyn rescue inactive, MmCpn inh inactive, TDP-43 yeast inh inactive, FUS yeast rescue inactive and Abeta yeast res inactive.
Screening Oc1ccccc1CNc1cccc2cccnc12 returned CCT chaperon mod inactive, aSyn rescue inactive, MmCpn inh inactive, TDP-43 yeast inh 14µM, FUS yeast rescue inactive and Abeta yeast res inactive.
`CC(C)(C)c1cc(NCc2ccccn2)n2ncc(-c3ccc(Cl)cc3)c2n1` gave CCT chaperon mod inactive, aSyn rescue inactive, MmCpn inh inactive, TDP-43 yeast inh 22µM, FUS yeast rescue inactive and Abeta yeast res inactive.
N#Cc1ccc(NC(=S)/N=C(\N)c2ccccc2)cc1 was read as CCT chaperon mod inactive, aSyn rescue inactive, TDP-43 yeast inh 11µM, FUS yeast rescue inactive and Abeta yeast res inconclusive.
O=C1N2CCCc3cccc(c32)C12Nc1ccccc1S2 (configuration not stated) was read as CCT chaperon mod inactive, aSyn rescue inconclusive, MmCpn inh inactive, TDP-43 yeast inh 20µM and Abeta yeast res inactive.
Screening Fc1cccc(CNc2ncnc3ccc(-c4cccnc4)cc23)c1 returned MmCpn inh inactive.
Screening Cc1cccc(OCC(=O)Nc2ccc(O)c(-c3nc4ccccc4o3)c2)c1 returned aSyn rescue inactive.
O=C(O)CCCNC(=O)Cc1ccccc1 was read as CCT chaperon mod -91, aSyn rescue inactive, MmCpn inh inactive, TDP-43 yeast inh inconclusive, FUS yeast rescue inactive and Abeta yeast res inactive.
`CCOC(=O)c1c(C)[nH]c(C)c1S(=O)(=O)N1CCC(C(=O)NCc2ccc(OC)cc2)CC1` gave TDP-43 yeast inh inactive, FUS yeast rescue inactive and Abeta yeast res inactive.
`COc1ccccc1N1CCN(S(=O)(=O)CCNC(=O)COc2ccc(C(C)C)cc2)CC1` gave TDP-43 yeast inh 16µM, FUS yeast rescue inconclusive and Abeta yeast res inconclusive.
